# Shown are actives, neighbours in structure and some others; about 4.7% of the full set was active somewhere.
# D1 ag: agonists of human D1 dopamine receptor. P21728. HEK293 T-REx D1 cells, calcium flux, agonist mode. activation, % at 2 µM. hit rate 1% among 360,000
#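 Agonism was scored from calcium flux recorded over 180 s (1 read/s) after pintool compound addition, following a 10-cycle baseline. Cells were inducible force-coupled HEK293 TREx D1, plated overnight at 30 C and loaded with no-wash calcium dye.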
# D1 PAM: enhances dopamine response at the human D1 receptor; P21728; HEK293 TREx D1 cells, calcium flux, dopamine EC20 potentiation; potentiation, % at 10 µM; hit rate 0.036% among 360,000; AID 504651; in the data active = potentiation above about 30%
# TRHR enhancer: allosterically enhances the human TRH receptor. P34981. TRHR cells, fluo-8 calcium fluorescence, EC20 TRH enhancement. enhancement, % at 2 µM. hit rate 0.66% among 360,000. AID 493056; in the data active = enhancement above about 30%
# Target sequence (P34981 whole entry, looked up): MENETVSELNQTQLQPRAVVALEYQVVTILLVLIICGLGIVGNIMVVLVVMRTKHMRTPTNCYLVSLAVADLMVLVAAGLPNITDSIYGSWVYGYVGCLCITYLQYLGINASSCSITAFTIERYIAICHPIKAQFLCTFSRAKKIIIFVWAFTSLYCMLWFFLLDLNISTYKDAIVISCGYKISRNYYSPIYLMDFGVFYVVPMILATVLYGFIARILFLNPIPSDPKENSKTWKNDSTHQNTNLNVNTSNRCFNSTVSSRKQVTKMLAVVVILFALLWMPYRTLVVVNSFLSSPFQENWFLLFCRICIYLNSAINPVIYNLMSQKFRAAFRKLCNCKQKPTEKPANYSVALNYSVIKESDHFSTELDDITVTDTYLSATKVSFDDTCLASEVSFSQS
#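 TRHR-expressing cells loaded with fluo-8 calcium dye were read kinetically (ex 480/em 530) during compound addition, then stimulated with an EC20 of TRH (10 nM final). Enhancement of the Gq-mediated intracellular calcium response was scored.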
# TRHR agonist: TRH receptor (human) agonism; P34981; TRHR cells, calcium flux fluo-8, FDSS agonist mode; activation, % at 2 µM; hit rate 0.18% among 360,000; AID 493084
#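 TRHR-expressing cells, plated overnight in medium with 10% serum, were loaded with fluo-8 calcium dye at room temperature. After a 10 s baseline, library compound was pin-added and calcium release was recorded kinetically (ex 480/em 530) as agonist response.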
# D1 antag: blocks dopamine activation of the human D1 receptor; P21728; AID 504652; hit rate 3.2% among 360,000; activity change, negative = inhibition, % at 10 µM; HEK293 TREx D1 cells, calcium flux, dopamine EC80; hits give low values; in the data active = activity change below about -30%
#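 HEK293 T-REx cells expressing inducible, force-coupled D1 receptor; no-wash Ca dye, 30–90 min RT. Cmpd → 180 s read at 1 Hz → EC80 DA → 180 s read.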
# A number is an active result; – = inactive; ! = not confirmed by another sample. Rule as the data show it, unless noted: active = activation above about 30%; inactive = the rest.
SMILES,D1 ag,D1 PAM,TRHR enhancer,TRHR agonist,D1 antag
COc1ccc(Cl)cc1-n1c(/C=C/c2cccc3ccccc23)nc2ccccc2c1=O,–,–,–,–,-35
COc1ccc(NC(=O)c2ccc3c(c2)CCN3S(=O)(=O)c2ccccc2)cc1,–,–,–,–,-50.9!
COc1ccc(Nc2sc(C(=O)c3ccc(Cl)cc3)c(N)c2C(=O)Nc2ccccc2OC)cc1,78,–,–,–,-50
CCOC(=O)c1cccc(NC(=O)C2=C(C)C(=O)OC23CCCCC3)c1,–,–,–,–,–
O=S(=O)(c1ccc2c(c1)OCCO2)N1C[C@@H]2C[C@H]1CN2S(=O)(=O)c1c(F)cccc1F,–,–,–,–,–
CCc1ccc(-n2c(=O)c3c4c(sc3n(Cc3ccccc3C#N)c2=O)CCCC4)cc1,–,–,–,–,–
Cc1cc(NC(=O)C(C)SCC(=O)N(C)CC(=O)Nc2ccccc2Br)no1 (centres undefined),–,–,–,–,–
CCN1CCC(N(Cc2ccc3c(c2)OCO3)C(=O)Nc2cc(Cl)ccc2C(=O)OC)CC1,48.7,–,–,–,–
CCc1ccc(NC(=O)CSc2nc3nccnc3c(=O)n2CCc2c[nH]c3ccccc23)cc1,–,–,–,–,–
Cn1c(O)c(/C=C2\C=NN=C2c2ccccc2)sc1=S,–,–,–,–,-35
CC1(c2ccc(OC(F)F)cc2)NC(=O)N(CC(=O)Nc2ccc(S(N)(=O)=O)cc2)C1=O (centres undefined),–,–,–,–,–
Cc1ccc(-c2nnc(NC(=O)c3ccco3)s2)cc1,–,–,–,–,–
COc1ccccc1CNS(=O)(=O)c1ccc(-c2cc(C(F)(F)F)on2)s1,33,–,–,–,–
CCCCC(OC(=O)CNC(=O)c1ccccc1)C(=O)Nc1cc(C(F)(F)F)ccc1Cl (centres undefined),–,–,–,–,–
NC(=O)c1ccc(SCC(=O)OCC(=O)N2CCCC2=O)c([N+](=O)[O-])c1,–,–,–,–,-43
Cc1ccc(C(C)C)c(OCCCn2c(=O)oc3ccccc32)c1,33,–,–,–,–
Cn1c(=O)c(NCCc2ccccc2)c2c3c(cccc31)C(=O)c1ccccc1-2,393.8,–,–,175.4,-77.6
Nc1ccn(CC(=O)NCc2ccccc2)c(=O)n1,–,–,–,–,–
CCOc1ccc2c(c1)c(=O)c(S(=O)(=O)c1ccc(C)cc1)cn2Cc1ccccc1Cl,–,–,–,–,–
C/C(=C/CCC(C)[C@H]1CC[C@@]2(C)C3=C(CC[C@]12C)[C@@]1(C)CCC(=O)C(C)(C)[C@@H]1CC3)C(=O)O (some centres undefined),–,–,–,–,-34
N#C/C(=N/Nc1ccc(OC(F)(F)F)cc1)C(N)=S,40,–,–,–,-30
CCNc1c2c3c(cccc3n(C)c1=O)C(=O)c1ccccc1-2,373.1,–,–,151.1,–
CCN1CCN(c2ccc(NC(=O)CCc3c(C)nc4c(-c5ccccc5)c(C)nn4c3C)cc2)CC1,–,–,–,–,-84
CCN(CC)CCN1C(=O)C(=O)/C(=C(/O)c2ccc3c(c2)CC(C)O3)C1c1ccc(OC)cc1 (centres undefined),–,–,–,–,-30
CCCn1c(SCC(N)=O)nnc1-c1ccco1,–,–,–,–,-55
SMILES,D1 ag,D1 PAM,TRHR enhancer,TRHR agonist,D1 antag
CCCCCCn1c(O)c(/C=C2\C=NN=C2c2ccccc2)sc1=S,–,–,33,–,–
Cc1ccc(Cl)cc1NC(=O)N1CCN(C)c2ncccc21,–,–,–,–,–
Cn1nnnc1SCCCNCc1cccc(OCc2ccc(F)cc2)c1,150,–,–,–,-31
Cc1nn(CC(=O)Nc2ccc3c(c2)nc(CCN2CCCCC2)n3C)c(=O)c2ccccc12,–,–,–,–,–
CN1CCN(C(=O)Nc2cccc(Cl)c2)c2cccnc21,47,–,–,–,–
CCc1nc2ccccc2c(C(=O)O)c1C,–,–,–,–,–
Cc1ccc(-n2c(CCC(=O)O)ccc2-c2cccs2)cc1,–,–,–,–,–
C=C(C)Cn1c(SCC(=O)Nc2cccc(C)c2)nc2sc3c(c2c1=O)CCCC3,–,–,–,–,–

# Bioassay records from PubChem BioAssay.
